# High-throughput results from PubChem.
# VACV mCherry inh = inhibitors of vaccinia virus infection (mCherry reporter signal); Vaccinia virus mCherry reporter infection, fluorescence; Potency, µM (titrated, usually from 36.5 µM), hits mostly inhibitors; 310,000 tested, 0.63% active; AID 720579; calls by dose curve; tested in A549 cells; further: nearly all actives have a fitted effect of over 35% in size
# Vaccinia Venus = vaccinia inhibition (Venus reporter) | Vaccinia virus Venus reporter expression, fluorescence | Potency, µM (series often up to 36.5 µM), hits mostly inhibitors | 330,000 tested, 0.46% active; calls by dose curve; tested in A549 cells; further: nearly all actives have a fitted effect of over 30% in size
# FMDV inh = antivirals against foot and mouth disease virus; FMDV antiviral cell-based qHTS; Potency, µM (top dose mostly 57.9 µM), hits mostly inhibitors; 410,000 tested, 1.2% active; AID 1159524; calls by dose curve; tested in HEK293T cells; further: read-out not given here; nearly all actives have a fitted effect of over 45% in size
# FBPA Giardia inh = Giardia lamblia aldolase inhibition. AID 2451. purified Giardia FBPA. Potency, µM (doses to about 59.6 µM), hits mostly inhibitors. 290,000 tested, 0.71% active. A8B2U2; active means well fitted inhibition curve with a large enough effect; inconclusive means small, poorly fitted or top-dose-only effect, or effect the other way; further: nearly all actives have a fitted effect of over 55% in size
# Target sequence (A8B2U2 whole entry, looked up): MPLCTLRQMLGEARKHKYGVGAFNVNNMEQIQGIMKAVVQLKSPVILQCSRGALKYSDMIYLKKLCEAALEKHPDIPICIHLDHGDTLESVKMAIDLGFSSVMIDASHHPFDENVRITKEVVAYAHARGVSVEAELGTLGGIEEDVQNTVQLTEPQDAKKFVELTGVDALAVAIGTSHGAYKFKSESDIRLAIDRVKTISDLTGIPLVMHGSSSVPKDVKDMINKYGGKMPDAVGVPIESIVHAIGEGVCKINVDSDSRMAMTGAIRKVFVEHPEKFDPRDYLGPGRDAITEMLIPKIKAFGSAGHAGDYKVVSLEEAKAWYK
#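 Giardia FBPA (40 nM reagent) was preincubated 10 min at RT with compound (up to 57.5 uM final), then substrate plus GAPDH/TPI/NAD/arsenate coupling system with diaphorase/resazurin was added; resorufin fluorescence (525/598 nm) was read after 20 min.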
# Hits are given with their value; 0 = inactive; ? = inconclusive; - = no result given; [ ] = another dose, or the depositor's remark. A selection: hits, their analogues and other compounds. The true share with any hit is near 2.2%.
SMILES,VACV mCherry inh,Vaccinia Venus,FMDV inh,FBPA Giardia inh
COc1ccc(C2CC(c3ccccc3Cl)=NN2c2ccc(S(N)(=O)=O)cc2)cc1 (stereo not drawn),13µM,?,?,-
O=C1c2ccccc2C(=O)N1c1ccccn1,0,0,-,-
COc1ccc(CCNC(=O)CSc2cn(CCNC(=O)c3cccc(C(F)(F)F)c3)c3ccccc23)cc1OC,?,?,22µM,-
COc1ccc(CN2CCN(Cc3cccc(F)c3)CC2)cc1OC,0,0,0,?
CN(C)C(=S)SC(=S)N(C)C,-,-,-,16µM
CN(C)S(=O)(=O)c1ccc(Nc2nc(C3CC3)nc3c2nnn3Cc2ccccc2Cl)cc1,0,0,5µM,0
CC(C)(C)C(=O)/C(=C/c1ccc(Cl)cc1)n1cncn1,-,-,16µM,0
CCOC(=O)[C@]12Cc3ccccc3[C@H]1N(Cc1ccccc1)C(=O)c1cc(OC)ccc12,0,0,?,-
COc1cccc(CNc2nc(Cl)nc3nc[nH]c23)c1,0,0,-,-
CCc1ccc(OCCCCn2c(CCNC(=O)C3CCCCC3)nc3ccccc32)cc1,0,?,-,-
CCOC(=O)[C@]12Cc3ccccc3[C@H]1N(CCC(=O)OC)C(=O)c1cc(OC)ccc12,0,0,28µM,-
COc1ccc(-n2cc(-c3ccccc3)c3c(N4CC(C)OC(C)C4)ncnc32)cc1 (stereo not drawn),0,0,22µM,0
COc1ccc(CCNc2nc3cc(OC)c(OC)cc3c3nc(-c4ccccc4)nn23)cc1OC,0,0,4.5µM,-
Cc1ccc(-c2ccnc(-n3ncc(C(=O)N4CCCCC4c4cccnc4)c3C3CC3)n2)o1 (stereo not drawn),0,?,0,-
COc1ccc(CCNC(=O)CSc2cn(CCNC(=O)c3ccc(OC)c(OC)c3)c3ccccc23)cc1OC,0,0,0,-
O=C(/C=C/c1ccccc1)NC(=S)N1C[C@H]2C[C@H](C1)c1cccc(=O)n1C2,0,0,0,?
Cc1ccc(-c2nc3cc(C)ccc3o2)cc1,0,0,10µM,0
CCOc1ccccc1C(O)C1=CC(=O)c2ccccc2C1=O (stereo not drawn),0,0,0,-
Cc1nc2ccc(NC(=O)c3ccc(S(=O)(=O)N(C)c4ccccc4)cc3)cc2s1,?,?,22µM,0
O=C(Nc1ccc(Br)cc1)c1cccc(-n2cnnn2)c1,0,0,0,0
COc1ccc(NC(=O)c2ccc(S(=O)(=O)N(C)c3ccccc3)cc2)cn1,-,-,18µM,0
Cc1ccc(S(=O)(=O)N(C)c2ccc(C(=O)Nc3cccc(C)n3)cc2)cc1,0,0,25µM,-
CCc1nc(Nc2ccc(OC)c(OC)c2)c2nnn(Cc3ccccc3Cl)c2n1,-,?,25µM,0
COc1ccc(S(=O)(=O)c2cn(C)c3cc(N4CCCCCC4)c(F)cc3c2=O)cc1,?,0,0,-
CCOC(=O)c1cnc(SCC)[nH]c1=O,-,?,0,0
SMILES,VACV mCherry inh,Vaccinia Venus,FMDV inh,FBPA Giardia inh
Cc1ccc([N+](=O)[O-])cc1NC(=S)NC(=O)C(C)(C)C,0,0,-,0
CCn1c(=O)oc2cc(NC(=O)CCl)ccc21,?,?,22µM,0
COc1ccc(CCNc2nc3ccccc3c3nc(-c4cccc(C)c4)nn23)cc1OC,0,0,0,-
O=C1C=C2C(=CCOC2O)O1 (stereo not drawn),11µM,11µM,14µM,0
CC(C)/C=C(/C(=O)c1ccc(Cl)cc1Cl)n1cncn1,0,0,35µM,0
O=C(O)CCC/C=C\CC1C2CCC(O2)C1CNNC(=O)Nc1ccccc1 (stereo not drawn),-,-,-,0
O=C(O)C[C@@H]1C(=O)O[C@@H]2C(COC(=O)c3cc(O)c(O)c(O)c3)O[C@@H](OC(=O)c3cc(O)c(O)c(O)c3)[C@@H](OC(=O)c3cc(O)c(O)c4c3[C@H]1[C@H](O)C(=O)O4)[C@H]2OC(=O)c1cc(O)c(O)c(O)c1 (stereo partly drawn),-,-,-,4µM
CCOC(=O)[C@]12Cc3cc(OC)ccc3[C@H]1N(CCC(=O)OC)C(=O)c1cc(OC)ccc12,0,0,20µM,-
Cc1cc(C)[n+](C)c2ccccc12,0,0,-,-
COc1ccc(-c2nc3c(c4c2C[C@H](c2ccccc2)OC4)CN(S(=O)(=O)c2ccc(C#N)cc2)CC3)c(C)c1,-,-,-,0[12.9 µM]
O=C(Cn1c(=O)nc(-c2ccccc2F)c2cc(Cl)ccc21)N1CCN(c2ccccc2F)CC1,0,0,0,-
COc1ccccc1N1CCN(CCC(=O)Nc2ccc3c(c2)OCO3)CC1,-,-,?,0
O=C(Nc1cccc(C(F)(F)F)c1)c1csc(-c2ccncc2)n1,0,0,100µM,0
C=CCOC(=O)C1=C(C)Nc2ncnn2C1c1cc(Br)ccc1F (stereo not drawn),-,-,13µM,0
CCCCn1c(NS(=O)(=O)c2ccc(C)cc2)c(S(=O)(=O)c2ccccc2)c2nc3ccccc3nc21,0,0,0,?
